Compounds without any hit were thinned out: in the full panel of roughly 83,000, 20% have a hit.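 Single-concentration screen, 48 h exposure, 96-well plates. Endpoint: percent growth. Below 10 = active.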 Unmarked numbers belong to inactive results. Activity calls are given as the source filed them.

Consider 24 compounds from PubChem BioAssay (NCI).

Experiment in all cases: NCI-60 one-dose screen, 48 h (100 = growth as untreated, 0 = no growth, -100 = all killed)
Settings in all cases: 10 µM unless noted

For test [1], the system named is NCI-H23 lung.
Test [2] relates to NCI-H226 lung.
The test system of test [3] is NCI-H322M lung.
Test [4] concerns HOP-62 NSCLC.
Test [5] relates to NCI-H460 lung.
Test [6] concerns HOP-92 NSCLC.
The test system of test [7] is NCI-H522 lung.
Test [8] relates to A549/ATCC NSCLC.
For test [9], the system named is 786-0 renal.
Test [10] has as its system COLO 205 colon.

`CC/C(=C(/c1ccc(Cl)cc1)c1ccc(OCCN)cc1)c1ccccc1`: the growth in test [1] is 96%; in [2] it was 105%; in test [3] it was 108%; in test [4] it was 116%; in [5], 60.2%; in test [6], 103%. In addition, the growth was 98.1% in test [7], 86.2% in test [8], 87.9% in test [9] and 18% in test [10].
Turning to `Clc1ccc2c(N/N=C/c3c[nH]c4ccccc34)ccnc2c1`, the growth in [1] was -88.2% (active); in test [2], -52.1% (active); in test [3], -89.9% (active); in test [4], -75.1% (active); in test [5], -87.2% (active); in test [6] it was -88.7% (active). Also, the growth in [7] is -77.6% (active); in test [8], -24.3% (active); in [9], -89.8% (active); in test [10], -85.4% (active).
Consider `Cc1[nH]c(C(=O)Nc2ccc(C(=O)NCC3CCNCC3)cc2OC(C)C)c(Cl)c1Cl`, for which the growth in [1] was 83%; in test [2] it was 83.6%; in [3] it was 92.1%; in test [4] it was 86.4%; in test [5], 34.7%; in test [6] it was 65.9%. Further, the growth is 90.7% in test [7], 65.4% in test [8], 79.8% in [9] and -13.3% (active) in [10].
On to `Cc1csc(/N=C(N)/N=C(\N)c2cccs2)n1`, for which the growth in [1] is 90.5%; in [2], 99.1%; in [3], 100%; in [4], 103%; in test [5] it was 104%; in [6], 69.1%. The growth in test [7] was 98.9%; in test [8], 102%; in test [9] it was 112%; in test [10], 109%.
As for `O=C(N/N=C\c1ccc(F)cc1)c1ccc2nc(-c3ccc(Br)cc3)[nH]c2c1`, the growth in [1] is 0.752% (active); in test [2] it was 32.9%; in test [3] it was 68.1%; in test [4], 25.1%; in test [5], -64.4% (active); in test [6], 53.3%. In addition, the growth in [7] was 81%; in [8], -3.93% (active); in test [9] it was -32% (active); in test [10] it was 19.2%.
Regarding `Cc1nc(N)sc1-c1csc(Nc2ccc(C(F)(F)F)cc2)n1`, the growth in [1] is 34.4%; in test [2], 37.4%; in [3], 61.4%; in test [4] it was 47.3%; in [5], 25.1%; in [6] it was 37.3%. Besides, the growth is -56.3% (active) in test [7], 45.1% in [8], 38.6% in test [9] and 19.6% in [10].
For `CC(=C(c1ccc(OCCN(C)C)cc1)c1ccc(OCCN(C)C)cc1)c1ccc(Cl)cc1`, the growth in test [1] was 29.5%; in test [2], -11.9% (active); in test [3], -3.42% (active); in [4] it was -57.8% (active); in test [5] it was -71.9% (active); in test [6], -9.45% (active). Further, the growth in test [7] was -64.5% (active); in [8], -65% (active); in test [9], -67.5% (active); in test [10] it was -50% (active).
Turning to `COc1ccc(-c2cc(-c3ccc(N(C)C)cc3)n3c(n2)nc2ccccc23)cc1`, the growth in test [1] was 68%; in test [2] it was 60.8%; in [3], 82.2%; in test [4] it was 77.9%; in test [5], 53.3%; in test [6] it was -5.95% (active). Besides, the growth in test [7] was 17.7%; in test [8], 38.6%; in test [9], 42.8%; in test [10], 59.4%.
Consider `O=C(NNc1nc2cc(F)cc(F)c2n2cccc12)c1cccnn1`, for which the growth in test [1] was 21.7%; in [2], -3.91% (active); in test [3], 28.4%; in [4], 28.2%; in test [5] it was 6.92% (active); in test [6], 75.4%. The growth in [7] is 0.0735% (active); in test [8], 17.5%; in test [9], 14.3%; in test [10] it was 16.3%.
`CNC(=O)Nc1ccc(Nc2cc(-c3ccc(-n4cccn4)cc3)[nH]n2)c(C)c1`: the growth in test [1] was 102%; in [2], 104%; in test [3], 101%; in test [4] it was 106%; in test [5], 97.3%; in [6], 173%. For the same compound, the growth was 96.1% in [7], 102% in test [8], 111% in test [9] and 124% in test [10].
Take `CN1CC[C@@H]2[C@@]3(C)CC[C@H](O)C(C)(C)[C@@H]3CC[C@@]2(C)[C@]2(C)CC[C@@]3(CO)CCC(C)(C)C[C@@H]3C12` (stereo not given in full): the growth was 90.7% in [1]; 94.4% in [2]; 98.8% in test [3]; 101% in test [4]; 98.3% in [5]; 66.8% in test [6]. The growth in [7] was 98%; in test [8], 86%; in test [9], 80.7%; in test [10] it was -2.47% (active).
As for `NC(=O)n1c(=O)n(-c2cccc(C(F)(F)F)c2)c(=O)c2cc(-c3ccc(F)cc3F)ccc21`, the growth in [1] was -6% (active); in test [2] it was 13.2%; in test [3], 0.936% (active); in test [4], -9.38% (active); in [5] it was 4.55% (active); in test [6], -36.3% (active). Moreover, the growth was -11.2% (active) in [7], 4.69% (active) in test [8], 45% in [9] and 87.5% in test [10].
Take `O=C(O)c1ccc(-n2c(=O)n(-c3cccc(C(F)(F)F)c3)c(=O)c3cc(-c4ccc(F)cc4F)ccc32)cc1`: the growth in [1] is -4.43% (active); in test [2], 10.4%; in test [3], 8.23% (active); in [4], 6.54% (active); in [5], 5.81% (active); in [6] it was -28.5% (active). In addition, the growth in [7] is -7.88% (active); in test [8], 10%; in [9], 22.3%; in [10] it was 65.1%.
For `COc1ccc(OC)c(NC(=O)CCCCCCNC(=O)C(O)(O)C(F)(F)F)c1`, the growth is 48.6% in test [1]; 78.7% in [2]; 61% in [3]; 36.8% in test [4]; 39% in test [5]; 28.8% in [6]. Further, the growth in [7] was -0.794% (active); in test [8], 47.7%; in [9], 50%; in test [10] it was 10.5%.
Take `CCCCCN1C(=O)/C(=c2\sc3n(c2=O)C2C(NN=3)N(CC)C(=O)N2CC)c2cccc(C)c21` (stereo not given): the growth in [1] is 70%; in [2] it was 42.4%; in test [3], 82.7%; in [4], 44.2%; in test [5], 30.9%; in test [6], 70.2%. Further, the growth was 30.4% in test [7], 68.6% in test [8], 76% in test [9] and 38.7% in test [10].
`CN1CCN(CC#CCn2c3c(c4ccccc42)C[C@]2(C)[C@H]4CC=C5[C@@H]6CC(C)(C)CC[C@]6(C(=O)N6CCOCC6)CC[C@@]5(C)[C@]4(C)CC[C@H]2C3(C)C)CC1`: the growth in test [1] was 74%; in test [2], 85.7%; in [3], 94.9%; in test [4], 91.7%; in test [5] it was 17.6%; in [6], 22.5%. Moreover, the growth is 97% in test [7], 41.9% in [8], 76.3% in test [9] and 87.3% in test [10].
For `CCOP(=O)(OCC)OC[C@]12CCC(C)(C)C[C@H]1C1=CC[C@@H]3[C@@]4(C)CC[C@H](OP(=O)(OCC)OCC)C(C)(C)[C@@H]4CC[C@@]3(C)[C@]1(C)CC2`, the growth was 53.9% in test [1]; 66.1% in [2]; 83.7% in [3]; 82.9% in [4]; 51.3% in [5]; 27.9% in test [6]. Also, the growth in [7] was 51.5%; in test [8], 44.3%; in test [9], 66.3%; in test [10] it was 66.6%.
For the compound `COC(=O)c1cccc(NC2=C(Cl)C(=O)C(C)=C(C)C2=O)c1`, the growth in [1] was 92.4%; in test [2], 85.9%; in test [3], 100%; in test [4], 94.8%; in test [5], 101%; in test [6], 33.9%. The growth is 95.8% in test [7], 115% in [8], 104% in test [9] and 114% in [10].
With `COc1cc(NC(=O)Nc2cccc(-c3cc(=O)c4c(OC)c(OC)c(OC)cc4o3)c2)cc(OC)c1OC`, the growth in [1] was 34.6%; in test [2] it was 49.7%; in [3] it was 64.4%; in test [4], 49.7%; in test [5], 31.5%; in test [6], -8.97% (active). For the same compound, the growth is 39.6% in [7], 57.2% in test [8], 35.3% in test [9] and 58.1% in [10].
For `CN(C)CC(=O)Nc1nc(-c2cccc(NS(=O)(=O)c3cccc4c(N(C)C)cccc34)c2)cs1`, the growth was 75.6% in test [1]; 74.1% in [2]; 96.2% in [3]; 103% in [4]; 92.4% in [5]; 60.8% in [6]. Further, the growth is 76.7% in test [7], 80.1% in [8], 90.5% in test [9] and 104% in test [10].
On to `Cc1cc2nc3c4cc(C#N)ccc4n(CCN(C)C)c3nc2cc1C`, for which the growth is -35% (active) in test [1]; -21.5% (active) in [2]; -0.486% (active) in test [3]; 4.29% (active) in test [4]; -42.3% (active) in test [5]; -19.1% (active) in [6]. Moreover, the growth in test [7] is -52.1% (active); in test [8] it was -67.2% (active); in test [9], 6.69% (active); in [10], -82.7% (active).
With `O=C(/C=C/c1ccc(F)cc1)Nc1cccc2cccnc12`, the growth in test [1] is 91.6%; in [2] it was 97.8%; in [3] it was 101%; in [4], 98.5%; in test [5], 89.4%; in [6], 108%. The growth in test [7] was 97.5%; in test [8], 107%; in [9] it was 108%; in [10], 114%.
For `Cc1ccc(NC(=O)/C=C/c2ccc(OCCCOc3ccc4c(C)cc(=O)oc4c3)cc2)cc1`, the growth in test [1] was 75.1%; in [2] it was 56.8%; in test [3], 37.8%; in [4], 48.5%; in test [5] it was 38.8%; in [6], 35.7%. The growth in test [7] is 51.9%; in test [8] it was 82.9%; in [9] it was 44.3%; in test [10] it was 82.2%.
On to `CC(C)NC(=O)c1cc(-c2ccc(NC(=O)Nc3ccc(F)c(C(F)(F)F)c3)cc2)nc2cccnc12`, for which the growth was 93.2% in [1]; 94.8% in [2]; 107% in test [3]; 80.8% in test [4]; 86.4% in [5]; 90.1% in test [6]. Besides, the growth in [7] was 87.4%; in [8], 86.8%; in [9], 88.3%; in test [10], 114%.
